Test results: PubChem BioAssay AID1159580 (chemical genetic matrix, 2015)
“And” between values parts separate entries of the source, which are not always exact repeats. Equal values may be shown once. Out of some 5,500 compounds screened, about 2,000 (36%) were called active. About 18% were inconclusive and are not listed. Rule as the data show it: active = normalized growth mostly below about 0.91 (no sharp cut-off); inconclusive = no clear call, values can overlap the other calls; inactive = mostly above about 0.92. This is one part of the list.

Assay: chemical genetic growth profiling, strain panel (AID 1159580);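 also: tested at 20 µM; growth read once vehicle control cultures reached saturation at 30 °C; 1 = growth at the plate median or of vehicle wells; lower values mean less growth of the strain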
Details: S. cerevisiae deletion strains, growth OD

Measured: normalized growth

CC(=O)OCC(=O)[C@@]1(O)[C@H](C)CC2C3CCC4=CC(=O)C=C[C@]4(C)[C@@]3(F)[C@@H](O)C[C@@]21C (some centres undefined)
inactive: locus YAL013W, strain DEP1, hits give low values 1.01 | locus YAL021C, strain ccr4, hits give low values 0.959 | locus YAL026C, strain drs2, hits give low values 1 | locus YAL030W, strain snc1, hits give low values 0.969 | locus YBL061C, strain skt5, hits give low values 0.985 | locus YBR009C, strain hhf1, hits give low values 0.983 | locus YBR021W, strain FUR4, hits give low values 0.995 | locus YBR023C, strain chs3, hits give low values 0.978 | locus YBR171W, strain sec66, hits give low values 0.957 | locus YBR229C, strain ROT2, hits give low values 1.01 | locus YBR231C, strain swc5, hits give low values 0.962 | locus YBR279W, strain paf1, hits give low values 0.991 | locus YCL011C, strain gbp2, hits give low values 0.988 | locus YCL016C, strain dcc1, hits give low values 1.01 | locus YCL029C, strain bik1, hits give low values 1 | locus YCL061C, strain MRC1, hits give low values 0.98 | locus YCL069W, strain vba3, hits give low values 0.987 | locus YCR088W, strain abp1, hits give low values 0.984 | locus YDL005C, strain med2, hits give low values 0.964 | locus YDL035C, strain GPR1, hits give low values 1.03 | locus YDL040C, strain nat1, hits give low values 0.961 | locus YDL074C, strain BRE1, hits give low values 1.01 | locus YDL101C, strain DUN1, hits give low values 0.999 | locus YDL134C, strain PPH21, hits give low values 1.02 | locus YDL185W, strain tfp1, hits give low values 1.01 | locus YDL192W, strain arf1, hits give low values 0.998 | locus YDR001C, strain nth1, hits give low values 0.951 | locus YDR069C, strain doa4, hits give low values 0.948 | locus YDR101C, strain arx1, hits give low values 1.02 | locus YDR137W, strain rgp1, hits give low values 0.997 | locus YDR150W, strain NUM1, hits give low values 1.01 | locus YDR159W, strain sac3, hits give low values 0.962 | locus YDR162C, strain NBP2, hits give low values 1.02 | locus YDR195W, strain ref2 0.933 | locus YDR297W, strain sur2, hits give low values 0.988 | locus YDR318W, strain mcm21, hits give low values 0.999 | locus YDR334W, strain swr1, hits give low values 0.948 | locus YDR335W, strain msn5, hits give low values 0.966 | locus YDR388W, hits give low values 0.997 | locus YDR392W, strain spt3, hits give low values 1.07 | locus YDR502C, strain sam2, hits give low values 0.998 | locus YEL003W, strain gim4, hits give low values 0.981 | locus YEL037C, strain rad23, hits give low values 0.98 | locus YEL061C, strain CIN8 (second series), hits give low values 0.975 | locus YEL061C, strain CIN8, hits give low values 1.01 | locus YER015W, strain faa2, hits give low values 0.985 | locus YER016W, strain bim1, hits give low values 1.04 | locus YER110C, hits give low values 0.995 | locus YER111C, strain swi4, hits give low values 0.986 | locus YER155C, strain BEM2 (second series), hits give low values 0.967 | locus YER155C, strain BEM2, hits give low values 0.999 | locus YER167W, strain BCK2, hits give low values 1.01 | locus YFR010W, strain ubp6, hits give low values 0.958 | locus YGL078C, strain dbp3, hits give low values 0.997 | locus YGL086W, strain mad1, hits give low values 1 | locus YGL167C, strain pmr1, hits give low values 0.954 | locus YGL173C, strain kem1, hits give low values 0.961 | locus YGL227W, strain vid30, hits give low values 0.974 | locus YGL240W, strain doc1, hits give low values 0.949 | locus YGL248W, strain PDE1, hits give low values 1 | locus YGL253W, strain hxk2, hits give low values 0.984 | locus YGR078C, strain PAC10, hits give low values 1.01 | locus YGR135W, strain pre9, hits give low values 0.993 | locus YGR252W, strain gcn5, hits give low values 0.955 | locus YHR013C, strain ard1, hits give low values 0.998 | locus YHR027C, strain rpn1, hits give low values 0.982 | locus YHR030C, strain SLT2, hits give low values 1.01 | locus YHR079C, strain IRE1 (second series), hits give low values 0.996 | locus YHR079C, strain IRE1, hits give low values 1.01 | locus YHR094C, strain hxt1, hits give low values 0.995 | locus YHR129C, strain ARP1, hits give low values 1.01 | locus YHR142W, strain chs7, hits give low values 0.961 | locus YHR200W, strain rpn10, hits give low values 0.995 | locus YIL066C, strain RNR3, hits give low values 1.02 | locus YIL073C, strain SPO22, hits give low values 0.99 | locus YIL125W, strain kgd1, hits give low values 0.997 | locus YIR030C, strain dcg1, hits give low values 1 | locus YJL092W, strain hpr5, hits give low values 0.977 | locus YJL095W, strain BCK1 (second series), hits give low values 0.968 | locus YJL095W, strain BCK1, hits give low values 1.02 and 1.01 | locus YJL115W, strain asf1, hits give low values 0.951 | locus YJL129C, strain trk1, hits give low values 0.956 | locus YJL134W, strain LCB3, hits give low values 1.01 | locus YJL154C, strain vps35, hits give low values 0.964 | locus YJL164C, strain tpk1, hits give low values 1 | locus YJL166W, strain qcr8, hits give low values 0.915 | locus YJL168C, strain set2, hits give low values 1.01 | locus YJL187C, strain SWE1 (second series), hits give low values 1.01 | locus YJR043C, strain POL32, hits give low values 1 | locus YJR066W, strain TOR1, hits give low values 0.988 | locus YKL009W, strain mrt4, hits give low values 1 | locus YKL068W, hits give low values 0.998 | locus YKL085W, strain MDH1 (second series), hits give low values 1.03 | locus YKL085W, strain MDH1, hits give low values 1.03 | locus YKL160W, strain elf1, hits give low values 0.971 | locus YKL190W, strain CNB1, hits give low values 1.01 | locus YKR001C, strain vps1, hits give low values 0.988 | locus YKR026C, strain gcn3, hits give low values 0.964 | locus YKR091W, strain srl3, hits give low values 0.97 | locus YLL001W, strain dnm1, hits give low values 0.926 | locus YLL026W, hits give low values 0.991 | locus YLL041C, strain sdh2, hits give low values 0.955 | locus YLR027C, strain aat2, hits give low values 0.979 | locus YLR039C, strain RIC1, hits give low values 1.02 | locus YLR058C, strain SHM2, hits give low values 1.01 | locus YLR102C, strain apc9, hits give low values 0.993 | locus YLR113W, strain HOG1, hits give low values 1.02 | locus YLR221C, strain rsa3, hits give low values 1.02 | locus YLR258W, strain gsy2, hits give low values 0.992 | locus YLR262C, strain YPT6 (second series), hits give low values 0.92 | locus YLR262C, strain YPT6, hits give low values 1.02 | locus YLR268W, strain sec22, hits give low values 1.01 | locus YLR320W, strain mms22, hits give low values 1.02 | locus YLR330W, strain CHS5, hits give low values 1.01 | locus YLR342W, strain FKS1 (second series), hits give low values 1.04 | locus YLR342W, strain FKS1, hits give low values 0.969 | locus YLR357W, strain rsc2, hits give low values 0.982 | locus YLR370C, strain arc18, hits give low values 0.98 | locus YLR371W, strain rom2, hits give low values 0.997 | locus YLR384C, strain iki3, hits give low values 0.965 | locus YLR418C, strain cdc73, hits give low values 0.954 | locus YML016C, strain PPZ1, hits give low values 1.01 | locus YML032C, strain rad52, hits give low values 0.997 | locus YML120C, strain ndi1, hits give low values 0.973 | locus YML124C, strain tub3, hits give low values 1.03 | locus YMR058W, strain fet3, hits give low values 0.97 | locus YMR078C, strain ctf18, hits give low values 0.998 | locus YMR125W, strain sto1, hits give low values 0.963 | locus YMR129W, hits give low values 0.988 | locus YMR205C, strain PFK2, hits give low values 0.958 | locus YMR223W, strain ubp8, hits give low values 0.999 | locus YMR231W, strain pep5, hits give low values 0.965 | locus YMR307W, strain GAS1, hits give low values 0.959 | locus YNL067W, strain RPL9B, hits give low values 1.01 | locus YNL071W, strain lat1, hits give low values 0.992 | locus YNL183C, strain NPR1, hits give low values 0.974 | locus YNL209W, strain ssb2, hits give low values 0.993 | locus YNL233W, strain BNI4, hits give low values 1.01 | locus YNL248C, strain rpa49, hits give low values 1.01 | locus YNL250W, strain rad50, hits give low values 0.975 | locus YNL271C, strain bni1, hits give low values 1 | locus YNL298W, strain CLA4, hits give low values 0.989 | locus YNL307C, strain MCK1, hits give low values 0.998 | locus YNL322C, strain KRE1 (second series), hits give low values 0.961 | locus YNL322C, strain KRE1, hits give low values 0.995 | locus YNR049C, strain mso1, hits give low values 0.982 | locus YNR052C, strain pop2, hits give low values 1.01 | locus YOL012C, strain htz1 0.869 | locus YOL147C, strain pex11, hits give low values 0.999 | locus YOR001W, strain rrp6, hits give low values 0.963 | locus YOR061W, strain CKA2, hits give low values 1.02 | locus YOR069W, strain VPS5, hits give low values 1.01 | locus YOR070C, strain gyp1, hits give low values 0.99 | locus YOR080W, strain dia2, hits give low values 0.946 | locus YOR083W, strain WHI5, hits give low values 0.978 | locus YOR106W, strain vam3, hits give low values 0.927 | locus YOR136W, strain idh2, hits give low values 0.994 | locus YOR144C, strain elg1, hits give low values 0.999 | locus YOR184W, strain ser1, hits give low values 1.01 | locus YOR231W, strain MKK1, hits give low values 1.03 | locus YOR265W, strain rbl2, hits give low values 0.982 | locus YOR270C, strain vph1, hits give low values 0.95 | locus YOR290C, strain snf2, hits give low values 1 | locus YOR316C, strain cot1, hits give low values 1 | locus YPL051W, strain arl3, hits give low values 1.01 | locus YPL078C, strain atp4, hits give low values 0.934 | locus YPL106C, strain sse1, hits give low values 0.969 | locus YPL240C, strain hsp82, hits give low values 0.969 | locus YPL256C, strain CLN2, hits give low values 1.03 | locus YPR119W, strain clb2, hits give low values 0.997 | locus YPR141C, strain kar3, hits give low values 0.99 | locus YPR163C, strain tif3, hits give low values 0.996 | locus YPR167C, strain met16, hits give low values 1 | strain wtn01, hits give low values 0.997
